# From PubChem BioAssay (Tox21)
# Values joined by “and” are separate entries in the source; they are usually repeats but may differ in a detail not shown here. Identical values can stand only once. Inconclusive results are not listed. Where a call stands in place of a potency, no number is given. Active and inactive are the calls of the source. Calls come from the whole dose curve; as a rule, active = well fitted inhibition curve with a large enough effect in the repeat runs; inconclusive = weak or mixed curves; inactive = flat fitted curve, though single readings scatter.
# Assay: qHTS assay to identify small molecule HDAC inhibitors (AID 1259364); note: nearly all actives have a fitted effect of over 45% in size
# Conditions: HCT-116 HDAC-Glo I/II luminescence, 2 h; series mostly up to 92.4 µM
# Description: U.S. Tox21 Program National Center for Advancing Translational Sciences [NCATS] NIH Chemical Genomics Center [NCGC] U.S. Environmental Protection Agency [EPA] National Institutes of Environmental Health Sciences [NIEHS] National Toxicology Program [NTP] U.S. Food and Drug Administration [FDA] Tox21 Assay Overview: Histone deacetylases (HDACs) are a group of epigenetic enzymes that regulate gene expression by histone deacetylation. HDACs are capable of introducing epigenetic modifications and such aberrations contribute to the onset and progression of several human diseases, thus making HDACs a popular therapeutic target. For identifying endogenous class I/II HDAC inhibitors a homogenous, luminogenic HDAC I/II cell based assay was used to measure the relative activity of class I and II HDACs from cells. Wild type HCT-116 cells were used to screen Tox21 libraries for identifying class I/II HDAC inhibitors.
# Tox21 Assay Protocol Summary: HCT-116 cells were dispensed at 1,500 per well in 5uL of culture medium into white solid bottom 1536-well plates (Greiner Bio-One, Monroe, NC) using a Multidrop Combi (Thermo Scientific, Waltham, MA) dispenser. The assay plates were incubated at 37 C and 5% CO2 for an overnight, and then 23nL of compounds dissolved in DMSO and positive control were transferred using a Pintool station (Wako, San Diego, CA). The assay plates were incubated at 37C and 5% CO2 for 2hr. After compound treatment, 4uL of HDAC-Glo reagent (Promega Corporation, Madison, WI) was added to each well of the assay plates using Flying Reagent Dispenser (FRD, Aurora Discovery, San Diego, CA) and incubated the assay plates at room temperature for 30min. The luminescence signal was quantified using a ViewLux plate reader (Perkin Elmer, Shelton, CT).
# Potency is the fitted concentration of half-maximal effect.
row,Compound,Potency
1,Oc1cccc(O)c1,inactive
2,C1CNCCN1,inactive
3,C=CC(=O)NC(C)(C)CS(=O)(=O)O,inactive
4,C/C=C/c1ccc(O)c(OC)c1,inactive
5,CC(=O)Oc1ccccc1C(=O)O,inactive
6,O=C(O)CCCCC1CCSS1 (stereo not given),inactive
7,COc1ccccc1O,inactive
8,COC(=O)c1ccc(O)cc1,inactive
9,CC(=O)c1ccc(S(=O)(=O)NC(=O)NC2CCCCC2)cc1,inactive
10,NC(=O)OCC(COC(N)=O)c1ccccc1,inactive
11,CCCCOCCOCCOC(C)=O,inactive
12,COc1ccc(C(=O)c2ccccc2)c(O)c1,inactive
13,OC[C@@H](O)[C@@H](O)[C@H](O)[C@H](O)CO,inactive
14,COc1ccc(O)cc1,inactive
15,C[C@]12CC[C@@H]3c4ccc(O)cc4C[C@@H](CCCCCCCCCS(=O)CCCC(F)(F)C(F)(F)F)[C@H]3[C@@H]1CC[C@@H]2O (stereo not given in full),inactive
16,C=C(C)C(N)=O,inactive
17,COCC(C)N (stereo not given),inactive
18,OCCCc1ccccc1,inactive
19,CCCCCCCCCCCCCC(=O)OC(C)C,inactive
20,N[C@@H](Cc1c[nH]c2ccc(O)cc12)C(=O)O,inactive

row,Compound,Potency
1,CN(C)Cc1cc(CN(C)C)c(O)c(CN(C)C)c1,inactive
2,CCCCOCCOCCSC#N,inactive
3,O=C1CCCCCN1,inactive
4,C[C@]12C=CC(=O)C=C1CC[C@@H]1[C@@H]2C(=O)C[C@@]2(C)[C@H]1CC[C@]2(O)C(=O)CO,inactive
5,NC(=O)c1ccc([N+](=O)[O-])cc1Cl,inactive
6,O=C(OCc1ccccc1)c1ccccc1,15.4 µM (active) and 13.7 µM (active) and 10.6 µM (active)
7,O=C(O)CN(CC(=O)O)CC(=O)O,inactive
8,NC(N)=NC(N)=NCCc1ccccc1,inactive
9,CC1=NN(c2ccccc2)C(=O)C1,inactive
10,Cc1c(N(C)C)c(=O)n(-c2ccccc2)n1C,inactive
11,CCN(CC)CCOC(=O)c1ccc(N)cc1,inactive
12,NC(=O)NO,inactive
13,CCCCCCCC(=O)OCC(O)CO (stereo not given),inactive
14,Nc1cccc(N)c1,inactive
15,C=CCOC(=O)CC(C)C,inactive
16,Cc1cccc(C)c1O,inactive
17,CC(C)(C)CC(C)(C)c1ccc(O)c(-n2nc3ccccc3n2)c1,inactive
18,NC(=O)N/N=C/c1ccc([N+](=O)[O-])o1,inactive
19,CCCCOC(=O)CCCCCCCCC(=O)OCCCC,inactive
20,CCn1cc(C(=O)O)c(=O)c2ccc(C)nc21,inactive
